A selection: hits, their analogues and other compounds. The true share with any hit is near 19%.
TDP1 cell noCPT = qHTS for Inhibitors of human tyrosyl-DNA phosphodiesterase 1 (TDP1): qHTS in cells in absence of CPT. DT40 Tdp1-/- hTDP1 cells, no CPT, ATP luminescence, 48 h. Potency, µM (highest dose often 46.2 µM), for the others: top-dose activity change, negative = growth inhibition, usual class: inhibitors. actives 15% (n = 420,000). AID 686978, 2013; note: potency is the fitted concentration of half-maximal effect; nearly all actives have a fitted effect of over 55% in size
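Compound effects on proliferation are scored in DT40 Tdp1-/-;hTDP1 cells in the absence of CPT. ATP levels (CellTiter-Glo luminescence) are recorded after a ≥48 hr, 37 °C incubation.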
IL1B secr inh = qHTS for Inhibitors of Inflammasome Signaling: IL-1-beta AlphaLISA Primary Screen. actives 4.7% (n = 360,000). AID 743279, 2014. THP-1 LPS/ATP IL-1B secretion, AlphaLISA, 16 h; stronger effect = lower value. activity change, % at 57.5 µM; in the data active = activity change below about -50%; inconclusive = mostly about -30% to -49%
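THP-1 cells pretreated 1 hr with compounds (up to 57.5 uM final), then stimulated with LPS (250 ng/mL final) plus ATP (1.25 mM final); secreted IL-1B measured by AlphaLISA after 16 hr, decreased signal indicating inhibition.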
HT1080NT lethal = qHTS for induction of synthetic lethality in tumor cells producing 2HG: qHTS for the HT-1080-NT fibrosarcoma cell line; HT-1080-NT fibrosarcoma viability, CellTiter-Glo ATP luminescence, 48 h; AID 686970, 2013; actives 1.6% (n = 360,000); Potency, µM (series often up to 46.1 µM), without a hit: top-dose activity, negative = less viability, most hits filed as cytotoxic;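 note: NT is the 2HG producing partner of a matched IDH1 knockdown line; potency is the fitted concentration of half-maximal effect; 0% = DMSO-treated cells and -100% = media-only wells without cells; nearly all actives have a fitted effect of over 55% in size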
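Fibrosarcoma NT cells, 750 per well in 5% FBS RPMI, were exposed to compound for 48 hours. Viability: CellTiter-Glo luminescence.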
HT1080 IDH1KD tx = qHTS for induction of synthetic lethality in tumor cells producing 2HG: qHTS for the HT-1080-IDH1KD cell line. AID 686971, 2013. actives 2% (n = 360,000). HT-1080 IDH1 knockdown viability, ATP luminescence, 48 h. Potency, µM (series often up to 46.1 µM), for inactives: at the highest dose activity, negative = toxicity, usual class: cytotoxic;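 note: potency is the fitted concentration of half-maximal effect; 0% = DMSO wells and -100% = cell-free medium wells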
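Assay cells: HT-1080 with IDH1 knockdown, 750 per well, RPMI/5% FBS. Exposure: 48 h at 37 °C following 2 h pre-incubation. Read: CellTiter-Glo luminescence; fitted concentration-response, curve class assigned.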
TDP1 cell CPT = qHTS for Inhibitors of human tyrosyl-DNA phosphodiesterase 1 (TDP1): qHTS in cells in presence of CPT | chicken DT40 Tdp1-/-;hTDP1 cells + 20 nM CPT, ATP luminescence, 48 h | Potency, µM (doses to about 46.2 µM), for inactives: top-dose activity change, negative = growth inhibition, most hits filed as inhibitors | actives 12% (n = 420,000); note: potency is the fitted concentration of half-maximal effect; nearly all actives have a fitted effect of over 55% in size
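Cell growth measured by CellTiter-Glo luminescence after a minimum 48 h, 37 C compound exposure with 20 nM CPT in Tdp1-knockout DT40 cells stably expressing hTDP1, seeded 400/well; qHTS titration format.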
* = called active by the depositor. Unless noted, calls come from the whole dose curve; as a rule, active = well fitted curve in the direction sought with a large enough effect; inconclusive = small, poorly fitted or top-dose-only effect, or another doubt; inactive = no such curve, though single readings can be large; an effect the other way counts as inactive or inconclusive. Unless noted, % is set by controls: 0 for no effect and ±100 for the full control effect.

COc1ccc(S(=O)(=O)N(C)C)cc1NC(=O)Cc1c[nH]c2ccccc12 was read as TDP1 cell noCPT -27.3%, IL1B secr inh -13.6, HT1080NT lethal -6.3%, HT1080 IDH1KD tx -3.1% and TDP1 cell CPT -2.4%.
Screening CC(/C=N/NC(=O)CSc1ccccn1)=C\c1ccc(C(C)C)cc1 returned TDP1 cell noCPT 10.3µM*, IL1B secr inh 4.3, HT1080NT lethal 6.3%, HT1080 IDH1KD tx 16.0% and TDP1 cell CPT inconclusive.
COC(=O)c1ccccc1NC(=O)Cn1nnc2sc(-c3ccccc3)cc2c1=O was read as TDP1 cell noCPT 2.5% and TDP1 cell CPT -2.6%.
For CCN(CC)CCOC(=O)c1ccc(N/C=C(/C#N)c2nc(-c3ccc(OC)cc3)cs2)cc1 the results were TDP1 cell noCPT 4.61µM*, IL1B secr inh -5.5, HT1080NT lethal -4.8%, HT1080 IDH1KD tx -12.9% and TDP1 cell CPT 4.11µM*.
`Cc1ccc(C2=Nc3ccccc3N(CC(=O)NCc3ccc(Cl)cc3)C(=O)C2)cc1C` gave TDP1 cell noCPT 14.6µM* and TDP1 cell CPT inconclusive.
COC(=O)CS(=O)(=O)c1nnc([C@H](Cc2ccccc2)NC(=O)OC(C)(C)C)o1 was read as TDP1 cell noCPT 1.64µM*, IL1B secr inh -101.5*, HT1080NT lethal inconclusive, HT1080 IDH1KD tx inconclusive and TDP1 cell CPT 1.46µM*.
CCNC(=S)Nc1cc(Cl)ccc1Oc1ccccc1 was read as TDP1 cell noCPT inconclusive, IL1B secr inh 3.3, HT1080NT lethal 0.9%, HT1080 IDH1KD tx -9.7% and TDP1 cell CPT 2.1%.
`Cc1ccc(F)cc1-c1cc2nc(NCCCN(C)C)n(C)c(=O)c2s1` gave TDP1 cell noCPT 16.4µM*, IL1B secr inh -8.0, HT1080NT lethal 20.6µM*, HT1080 IDH1KD tx 14.6µM* and TDP1 cell CPT 23.1µM*.
`C/C(=N\NC(=O)CSCc1ccc([N+](=O)[O-])cc1)c1ccccc1` gave TDP1 cell noCPT 16.4µM*, IL1B secr inh inconclusive, HT1080NT lethal -2.5%, HT1080 IDH1KD tx -0.1% and TDP1 cell CPT inconclusive.
`CC(=O)NC(CC(=O)NC1CCCc2ccccc21)c1ccccc1` (stereo not given) gave TDP1 cell noCPT -16.5%, IL1B secr inh -11.2, HT1080NT lethal 4.7%, HT1080 IDH1KD tx 13.6% and TDP1 cell CPT -9.4%.
CC(C)C(NC(=O)C1CCCCC1)C(=O)N1CCN(c2ccc(F)cc2)CC1 (stereo not given) was read as TDP1 cell noCPT 16.4µM*, IL1B secr inh 23.1, HT1080NT lethal 3.1%, HT1080 IDH1KD tx 2.1% and TDP1 cell CPT 13µM*.
Screening Cc1ccc(C(C)NC(=S)NCc2ccc(F)cc2)c(C)c1 (stereo not given) returned TDP1 cell noCPT 16.4µM*, IL1B secr inh -15.7, HT1080NT lethal -8.5%, HT1080 IDH1KD tx 7.8% and TDP1 cell CPT 20.6µM*.
`CC(=O)Nc1cc2c(cc1[N+](=O)[O-])-c1ccc(F)cc1C2` gave TDP1 cell noCPT 8.3%, IL1B secr inh -81.2*, HT1080NT lethal -5.7%, HT1080 IDH1KD tx -13.1% and TDP1 cell CPT inconclusive.
`COc1ccc(C)cc1NC(=O)c1ccc2c(c1)N(Cc1cccc(Cl)c1)C(=O)c1ccccc1S2=O` (stereo not given) gave TDP1 cell noCPT -9.2% and TDP1 cell CPT -9.7%.
Screening COc1cc(OC)c(NC(=O)c2nn(-c3ccc(C)cc3)c(=O)c3c2c2ccccc2n3C)cc1Cl returned TDP1 cell noCPT -0.7% and TDP1 cell CPT 8.3%.

Screening data from PubChem.
